{"source": "PubChem BioAssay (Tox21)", "note": "Several values for one entry are separate records, joined by “and”; a condition that tells them apart may be missing. Equal values may be shown once. Activity calls are given as the source filed them. The call rests on the fitted dose curve; in most records, active means well fitted curve in the direction sought with a large enough effect in the repeat runs; inconclusive means weak or mixed curves; inactive means flat fitted curve, though single readings scatter. On the % scale 0 is the no-effect control and ±100 the full control effect."}
{"assay": "qHTS assay to test for compound auto fluorescence at 535 nm (green) in HepG2 cells (AID 720675)", "settings": "green autofluorescence 485/535 nm, 1 h; series mostly up to 91.3 µM; fluorescence, % of fluorescein control: at the top concentration", "excerpt": "National Center for Advancing Translational Sciences [NCATS]\nNIH Chemical Genomics Center [NCGC]\nU.S. Environmental Protection Agency [EPA]\nNational Institutes of Environmental Health Sciences [NIEHS]\nNational Toxicology Program [NTP]\nU.S. Food and Drug Administration [FDA]\nCompound auto fluorescence often interferes with screening of the compound library against various biological targets and signaling pathways. Some of these compounds may have fluorophoric properties. Such properties may interfere with the assay outputs resulting in false positives and/or negatives. To decrease such complications and ensure the compound activities are relevant in terms of biological response, the Tox21 10K compound library was screened for auto fluorescence.\nFrom the fluorophores used as reporter signals in our screening assays, the auto fluorescence equivalencies of compounds against three fluorophores have been evaluated: Triamterene, Fluorescein and Rose Bengal sodium for blue, green and red fluorescence, respectively. The fluorescence intensities were measured using Excitation/Emission wavelengths at 405/460nm, 485/535nm and 540/590nm for blue, green and red labels, respectively. This assay includes the green fluorescence data.\nTox21 Assay Protocol Summary:\n2,000 HepG2 cells in 5 uL of culture medium (MEM containing 10% FBS) per well were dispensed into black wall/clear bottom 1536-well plates using a Multidrop Combi Dispenser (ThermoFisher Scientific, Waltham, MA). The assay plates were incubated overnight at 37 C to allow cell attachment to the well bottom, followed by the transfer of 23 nL compound or DMSO vehicle by a pintool work station (Kalypsys , San Diego, CA). After the assay plates were incubated for 1 hr at 37 C and 5% CO2, fluorescence intensities in the assay plates were measured by an Envision (PerkinElmer, Shelton, CT) plate reader using three labels for measuring blue, green and red fluorescence at […] 460, 535 and 590 nm respectively."}
{"smiles": "CC(C)(C)c1cc(CCC(=O)OCC(COC(=O)CCc2cc(C(C)(C)C)c(O)c(C(C)(C)C)c2)(COC(=O)CCc2cc(C(C)(C)C)c(O)c(C(C)(C)C)c2)COC(=O)CCc2cc(C(C)(C)C)c(O)c(C(C)(C)C)c2)cc(C(C)(C)C)c1O", "fluorescence, % of fluorescein control": "-0.0563% [at 46 µM] (inactive)"}
{"smiles": "N#CCc1cccc(C(F)(F)F)c1", "fluorescence, % of fluorescein control": "-0.146% (inactive)"}
{"smiles": "Cc1ccc(C(C)c2ccc(C)c(C)c2)cc1C", "fluorescence, % of fluorescein control": "-0.0145% (inactive)"}
{"smiles": "c1ccc(CNCc2ccccc2)cc1", "fluorescence, % of fluorescein control": "-0.0358% (inactive)"}
{"smiles": "Oc1ccc2c(c1)OCO2", "fluorescence, % of fluorescein control": "-0.0601% (inactive)"}
{"smiles": "CC1(C)[C@H]2CC[C@]1(C)[C@H](O)C2", "outcome": "inactive"}
{"smiles": "CCN(CC)C(C)=O", "fluorescence, % of fluorescein control": "-0.0101% [at 95.7 µM] (inactive)"}
{"smiles": "OC(CCN1CCCCC1)(c1ccccc1)C1CCCCC1", "note": "(stereo not given)", "fluorescence, % of fluorescein control": "-0.0815% [at 46 µM] (inactive)"}
{"smiles": "Cl/C(=C\\n1cncn1)c1ccc(Cl)cc1Cl", "fluorescence, % of fluorescein control": "0.0161% [at 46 µM] (inactive)"}
{"smiles": "c1ccc(-c2nc[nH]c2-c2ccccc2)cc1", "fluorescence, % of fluorescein control": "-0.0281% [at 46 µM] (inactive)"}
{"smiles": "Oc1ccc(Sc2ccc(O)cc2)cc1", "fluorescence, % of fluorescein control": "0.0687% (inactive)"}
{"smiles": "O=C(c1ccc(O)cc1)c1ccc(O)cc1", "fluorescence, % of fluorescein control": "0.0323% (inactive)"}
{"smiles": "O=C(c1ccccc1)c1ccc2n1CCC2C(=O)O", "note": "(stereo not given)", "outcome": "inactive"}
{"smiles": "CC(C(=O)O)c1ccc(C(=O)c2ccccc2)s1", "note": "(stereo not given)", "fluorescence, % of fluorescein control": "-0.0168% [at 18.6 µM] (inactive)"}
{"smiles": "CC1(C)CCC(C)(C)c2cc(NC(=O)c3ccc(C(=O)O)cc3)ccc21", "fluorescence, % of fluorescein control": "-0.0029% [at 46 µM] (inactive)"}
{"smiles": "CC(C)CCCC(C)CCO", "note": "(stereo not given)", "fluorescence, % of fluorescein control": "0.0053% (inactive)"}
{"smiles": "O=C(O)c1cccc(N(Cc2cccnc2)c2ccc(OC(F)F)c(OC(F)F)c2)c1", "fluorescence, % of fluorescein control": "-0.0117% (inactive)"}
{"smiles": "O=S1(=O)c2cccc3cccc(c23)N1CCCN1CCN(c2ccc(F)cc2)CC1", "fluorescence, % of fluorescein control": "0.0167% [at 46 µM] (inactive)"}
{"smiles": "NC[C@H]1O[C@H](O[C@H]2[C@H](O)[C@@H](O[C@H]3O[C@H](CO)[C@@H](O)[C@H](N)[C@H]3O)[C@H](N)C[C@@H]2N)[C@H](O)[C@@H](O)[C@@H]1O", "fluorescence, % of fluorescein control": "-0.0979% [at 18.6 µM] (inactive) and 0.0187% [at 3.72 µM] (inactive)"}
{"smiles": "CN(C)CC[C@@H](c1ccc(Br)cc1)c1ccccn1", "fluorescence, % of fluorescein control": "-0.0174% [at 46 µM] (inactive)"}
{"smiles": "C=CC(C)(CCC=C(C)C)OC(=O)c1ccccc1", "note": "(stereo not given)", "fluorescence, % of fluorescein control": "0.187% (inactive)"}
{"smiles": "O=C(C(=O)c1ccc(Br)cc1)c1ccc(Br)cc1", "fluorescence, % of fluorescein control": "0.0081% [at 18.6 µM] (inactive)"}
{"smiles": "CC(C)(C)c1cc(CO)cc(C(C)(C)C)c1O", "fluorescence, % of fluorescein control": "-0.138% [at 95.7 µM] (inactive)"}
{"smiles": "CCCC(=O)OCC", "fluorescence, % of fluorescein control": "-0.022% (inactive)"}
{"smiles": "O=C(CCN1CCN2CCCC2C1)N1c2ccccc2Sc2ccc(Cl)cc21", "note": "(stereo not given)", "fluorescence, % of fluorescein control": "0.0421% [at 46 µM] (inactive)"}
{"smiles": "N#Cc1c(F)cccc1F", "fluorescence, % of fluorescein control": "-0.0177% (inactive)"}
{"smiles": "Cc1c(Cn2ccnc2)c2ccccc2n1CCC(=O)O", "fluorescence, % of fluorescein control": "-0.109% [at 46 µM] (inactive)"}
{"smiles": "CN1CCC(OC(c2ccccc2)c2ccccc2)CC1", "fluorescence, % of fluorescein control": "-0.0945% [at 18.6 µM] (inactive)"}
{"smiles": "Cc1ccccn1", "outcome": "inactive"}
{"smiles": "O=C1[C@H](CC[C@H](O)c2ccc(F)cc2)[C@@H](c2ccc(O)cc2)N1c1ccc(F)cc1", "fluorescence, % of fluorescein control": "-0.127% [at 46 µM] (inactive)"}
{"smiles": "CCC(=O)OC(C)(C)C1CC=C(C)CC1", "note": "(stereo not given)", "fluorescence, % of fluorescein control": "0.0049% (inactive)"}
{"smiles": "Cc1cc(CC(=O)O)c(C)n1-c1ccc(Cl)cc1", "fluorescence, % of fluorescein control": "0.416% [at 46 µM] (inactive)"}
{"smiles": "NCc1ccccc1", "fluorescence, % of fluorescein control": "0.0128% (inactive)"}
{"smiles": "CN(C)CCCNCCCN", "fluorescence, % of fluorescein control": "0.0313% (inactive)"}
{"smiles": "CN(C(=O)CCCOc1ccc2[nH]c(=O)ccc2c1)C1CCCCC1", "fluorescence, % of fluorescein control": "-0.129% [at 46 µM] (inactive)"}
{"smiles": "O=C(CC(=O)c1ccccc1)c1ccccc1", "fluorescence, % of fluorescein control": "-0.0627% [at 95.7 µM] (inactive)"}
{"smiles": "Cc1ncsc1CCO", "fluorescence, % of fluorescein control": "-0.26% (inactive)"}
{"smiles": "O=C(O)C(c1ccc(Cl)cc1)c1ccc(Cl)cc1", "fluorescence, % of fluorescein control": "0.0113% (inactive)"}
{"smiles": "C=C(C)C(=O)OC(C)C", "fluorescence, % of fluorescein control": "-0.0035% (inactive)"}
{"smiles": "C=CC(=O)OCC(C)OCC(C)OCC(C)OC(=O)C=C", "note": "(stereo not given)", "fluorescence, % of fluorescein control": "0.0931% (inactive)"}
